The whole screen tested about 1,800 compounds, of which about 410 (23%) were called active. The rule behind the calls is not given here. Only a sample is shown. A call without a number means that no potency is given here. Potency and affinity values are given separately.

The assay is described as follows: Vero cell cytotoxicity, cytotoxicity control for flavivirus capping enzyme inhibitors (AID 588742). Conditions: Vero cells viability, cytotoxicity counter-screen; series mostly up to 40 µM. On the technique in general: Counterscreens check selectivity or assay interference.
With `COc1c(OC(C)=O)ccc(/C=N\NC(=O)c2ccc(Br)cc2)c1[N+](=O)[O-]`, the compound was called inactive.
The result for `O=C(O/N=C1\CCCCC1c1ccc([N+](=O)[O-])cc1[N+](=O)[O-])c1c(F)cccc1F` (stereo not given) reads “inactive”.
As to `O=C(O)c1cc(/C=C/C(=O)c2cc(F)ccc2O)c2c(c1)COCO2`, the outcome was inactive.
The result for `Cc1cc(S(=O)(=O)ON2C(=O)c3ccccc3C2=O)ccc1F` reads “inactive”; that for `Cc1cc(N2C(=O)C(O)=C(C(=O)c3ccco3)C2c2cccc(Oc3ccccc3)c2)no1` (stereo not given), “inactive”; that for `CCCCC1=CC2=CC(=O)C(C)(OC(=O)CC)C(=O)C2=CN1Cc1ccc(OC)cc1` (stereo not given), “inactive”.
The value for `O=C1C=CC2=C3c4cc(O)c(O)cc4CC3(O)COC2=C1O` (stereo not given) was “inactive”; that for `CCOC(=O)C1(C)/C(=N/Nc2cccc(Cl)c2)C(=O)C(=O)N1c1ccccc1` (stereo not given) was “inactive”.
Take `N=C1/C(=C\c2ccc(OC(=O)c3ccc(F)cc3)cc2)C(=O)N=C2SC(N3CCOCC3)=NN12`: the outcome was inactive.
Consider `O=C(CCN1C(=O)/C(=C/c2ccccc2Cl)SC1=S)Nc1ccccc1C(=O)O`, for which the compound was called inactive.
Consider `O=C(O)CCCCCN1C(=O)C(O)=C(C(=O)/C=C/c2ccccc2)C1c1ccccc1[N+](=O)[O-]` (stereo not given), for which the result was inactive.
With `O=C(N/N=C/C(Cl)=C/c1ccc([N+](=O)[O-])cc1)C(=O)Nc1ccccc1C(=O)O`, the compound was classed as inactive.
The result for `Oc1cc(-n2cccn2)c(O)cc1-n1cccn1` reads “inactive”.
The result for `CC(=O)Nc1ccc(NC(=O)CC2Nc3cccc4cccc(c34)NC2=O)cc1` (stereo not given) reads “inactive”.
For the compound `COc1ccc(C2C=C(c3ccc(F)cc3)NC(=S)N2)cc1OC` (stereo not given), the outcome was inactive.
The value for `COC(=O)CCC(=O)OC1(C)C(=O)C2=CN(c3ccccc3)C(c3ccc(OC)cc3)=CC2=C(Br)C1=O` (stereo not given) was “inactive”; that for `O=c1[nH]c(/C=C/c2ccc(Cl)cc2Cl)c([N+](=O)[O-])c(=O)[nH]1` was “inactive”.
As to `CC1CCc2c(sc(N)c2C(N)=O)C1` (stereo not given), the compound was classed as inactive.
Turning to `O=c1cccccc1NCc1ccccc1`, the call was inactive.
Regarding `NC(=S)NNc1cccc2cccnc12`, the result was inactive.
The result for `CN(C(=S)Nc1cccnc1)c1ccc(O)cc1` reads “inactive”.
The value for `CCOc1ccc(Nc2ccc(N)c(S(=O)(=O)O)c2)cc1` was “inactive”.
The result for `Oc1ccc(NCc2ccc(OCc3ccccc3)cc2)cc1` reads “inactive”; that for `CCC(C)c1ccc(NC(=O)Nc2cccnc2)cc1` (stereo not given), “inactive”.
As for `O=C1C=C(Nc2ccccc2C(=O)O)c2ccccc2C1=O`, the outcome was inactive.
On to `C#CCOc1c(/C=C\c2nc(O)c([N+](=O)[O-])c(=O)[nH]2)cc(Br)cc1OC`, for which the result was inactive.
With `COC(=O)c1ccc(NC(=O)CCc2nnc3ccc(NCc4ccco4)nn23)cc1`, the compound was classed as inactive.
For the compound `COc1ccc(OC)c(/C=C/c2c([N+](=O)[O-])c(=O)n(C)c(=O)n2C)c1`, the compound was called inactive.
The result for `CC1(OC(=O)CCc2ccccc2)C(=O)C=C2C=C(c3ccc(C#N)cc3)N(C3CCCC3)C=C2C1=O` (stereo not given) reads “inactive”.
For `O=C1/C(=C\c2ccc(-c3ccccc3[N+](=O)[O-])o2)C(c2ccccc2)=NN1c1ccccc1`, the outcome was inactive.
For the compound `CCn1c(CSc2nnc3ccccn23)nc2cc(C(=O)O)ccc21`, the outcome was inactive.
On to `O=C(O)C1=CC[C@@H](c2ccc(Cl)cc2)N(S(=O)(=O)c2ccc(Cl)cc2)[C@H]1c1cccc(Cl)c1`, for which the compound was called inactive.
Take `Cc1ccc(C)c(S(=O)(=O)ON2C(=O)c3ccccc3C2=O)c1`: the outcome was inactive.
Regarding `COc1ccccc1CNC(=S)Nc1ccc(S(N)(=O)=O)cc1`, the call was inactive.
Consider `Cc1ccc(Nc2ccc(N)cc2S(=O)(=O)O)cc1`, for which the outcome was inactive.
The value for `CCOC(=O)c1c(-c2cccc(C)c2)csc1NC(=O)C1CC=CCC1C(=O)O` (stereo not given) was “inactive”; that for `Cc1ccc(C(=O)Nc2ccccc2C(=O)O)cc1S(=O)(=O)Nc1ccc(Br)cc1` was “inactive”; that for `COC(=O)c1ccc(N2NC(=O)/C(=C/c3ccc(-c4ccc(Cl)c(C(=O)O)c4)o3)C2=O)cc1` was “inactive”.
The value for `CC1(OC(=O)C2CCCC2)C(=O)C=C2C=C(c3ccsc3)N(CCc3ccccn3)C=C2C1=O` (stereo not given) was “inactive”; that for `CSc1nsc2nc(=O)c(/C=C3\C=Nc4ccccc43)c(N)n12` was “inactive”; that for `CC1=NN(Cc2ccccc2)C(=O)C1C(c1ccc(Cl)cc1)C(C#N)C#N` (stereo not given) was “inactive”.
The result for `Cc1ccc(NC(=O)c2cccc(C(=O)Nc3ccc(C)cc3C(=O)O)c2)c(C(=O)O)c1` reads “inactive”; that for `Cc1ccc(F)c(NC(=O)/C(C#N)=C(\O)c2ccc(C(C)(C)C)cc2)c1`, “inactive”.
Regarding `Cn1c(=O)c2[nH]c(-c3ccccc3)c(O)c2n(C)c1=O`, the call was inactive.
On to `O=C(O)c1ccc2c(c1)C(=O)N(c1ccc(/C=C/C(=O)c3ccccc3)cc1)C2=O`, for which the call was inactive.
Take `O=C(O)COc1ccc(/C=C/C(=O)c2ccc(C3CCCCC3)cc2)cc1`: the result was inactive.
Consider `C#CCOc1c(Br)cc(/C=C2/C(=O)ON=C2C)cc1OC`, for which the result was inactive.
On to `CC(C(=O)Nc1ccc(O)cc1C(=O)O)N1C(=O)/C(=C\c2cccs2)SC1=S` (stereo not given), for which the call was inactive.
The result for `O=C1CC2CCCN2C=C1I` (stereo not given) reads “inactive”.
`c1cc2c(cc1CNc1ccc(N3CCOCC3)cc1)OCO2`: the call was inactive.
On to `Cc1ccc(-c2cc(C(=O)O)c3cc(Br)ccc3n2)o1`, for which the call was inactive.
With `Cc1ccnc(NCc2ccccc2O)c1`, the compound was classed as inactive.
The value for `CN1CCN(C2=C(Cl)C(=O)N(c3ccc(Cl)c(Cl)c3)C2=O)CC1` was “inactive”; that for `O=C1C(Cl)=C(N2CCCCC2)C(=O)N1c1ccccc1` was “inactive”.
The result for `O=C1C(Cl)=C(N2CCCC2)C(=O)N1c1ccccc1F` reads “inactive”.
For the compound `Cc1ccc(N2C(=O)C(Cl)=C(N3CCN(C)CC3)C2=O)c(C)c1`, the compound was called inactive.
The value for `CCCCNC(=O)c1ccc2nc(-c3ccco3)c(-c3ccco3)nc2c1` was “inactive”; that for `CC1=NN(c2ccc(C)c(C)c2)C(=O)C1C(c1cccc(O)c1)C1C(=O)N(c2ccc(C)c(C)c2)N=C1C` (stereo not given) was “inactive”; that for `CCCCC1=CC2=C(c3ccco3)C(=O)C(C)(OC(=O)c3ccc(OC)cc3)C(=O)C2=CN1C(CO)CO` (stereo not given) was “inactive”.
The result for `C=CCOc1ccc(C(c2c(O)nc(SC)[nH]c2=O)c2c(O)nc(SC)[nH]c2=O)cc1` reads “inactive”.
Consider `CC(=O)N1c2ccc(S(=O)(=O)N(C)CC(=O)Nc3ccccc3C)cc2CC1C` (stereo not given), for which the result was inactive.
The result for `O=C(CN1C(=O)/C(=C2/SC(=S)N(CCS(=O)(=O)O)C2=O)c2ccccc21)Nc1cccc(Br)c1` reads “inactive”; that for `O=C(O)c1ccccc1NS(=O)(=O)c1ccc(NNC(=S)Nc2ccc(OC(F)F)cc2)c([N+](=O)[O-])c1`, “inactive”; that for `C=CCNc1nc(Nc2ccc([N+](=O)[O-])cc2)nc(OC)n1`, “inactive”.
As for `O=C(Nc1ccc(Cl)cc1C(=O)O)c1ccc2c(c1)C(=O)N(Cc1ccco1)C2=O`, the compound was classed as inactive.
The value for `C#CCOc1ccccc1/C=C1/C(=O)ON=C1C` was “inactive”.
As to `COc1ccc(-c2csc(NC(=O)c3ccccc3Br)c2C(=O)O)cc1`, the compound was classed as inactive.
The value for `Cc1ccc(/C=N/NC(=O)c2nnn(-c3nonc3N)c2CSc2ccccc2)s1` was “inactive”; that for `CCC(=O)OC1(C)C(=O)C2=COC(c3ccc(OC)cc3)=CC2=C(Br)C1=O` (stereo not given) was “inactive”.
As to `CCc1ccc(Nc2ccc(C(=O)O)cc2[N+](=O)[O-])cc1`, the call was inactive.
The value for `O=C(Nc1cc(S(=O)(=O)N2CCOCC2)ccc1O)c1ccc2c(c1)S(=O)(=O)c1ccccc1C2=O` was “inactive”.
In the case of `O=S(=O)(Nn1c(O)c(C=C2N=c3ccccc3=N2)sc1=S)c1ccccc1`, the compound was classed as inactive.
The result for `O=C1ON=C(c2ccc([N+](=O)[O-])cc2)/C1=C/c1ccccc1O` reads “inactive”.
The result for `O=C(NCc1ccccc1)c1sc(=S)n2c1[nH]c(=O)c1ccccc12` reads “inactive”; that for `Nc1scc2c(C(=O)O)nn(-c3ccccc3)c(=O)c12`, “inactive”; that for `CCOC(=O)c1sc(N2C(=O)C(O)=C(C(=O)c3ccco3)C2c2ccc([N+](=O)[O-])cc2)nc1C` (stereo not given), “inactive”.
For `Cc1cc(O)c(C(C)C)cc1N=Cc1ccccc1O`, the outcome was inactive.
The result for `O=C1C(Cl)=C(N2CCN(Cc3ccccc3)CC2)C(=O)N1c1ccccc1` reads “inactive”; that for `CC(=O)Oc1oc(-c2ccccc2)nc1C=Nc1ccccc1`, “inactive”.
The value for `COc1cc(C(=O)Nc2scc(-c3ccc(Br)cc3)c2C(=O)O)cc(OC)c1OC` was “inactive”; that for `Cc1ccc(SCc2[nH]nc3c2C(c2ccco2)C(C#N)=C(N)O3)cc1` (stereo not given) was “inactive”; that for `Nc1cccc2c1C(=O)N(C(=O)/C=C/c1cccc(F)c1)C2=O` was “inactive”.
For the compound `O=[N+]([O-])c1ccc(O)c(C=Nc2ccc3c(c2)OCO3)c1`, the compound was classed as inactive.
The value for `Cc1cc(O)c(C(C)C)cc1N=Cc1cc([N+](=O)[O-])ccc1O` was “inactive”.
The value for `CC[N+]1(CC)CC2CCC(C)(C1)C2(C)C` (stereo not given) was “inactive”; that for `CCCn1c(C)cc(-c2csc(N)n2)c1C` was “inactive”.
Take `O=[N+]([O-])c1c(Nc2ccccc2O)cc(Cl)c2nonc12`: the compound was classed as inactive.
The value for `O=C(O)c1cccc(Nc2cc(Cl)c3nonc3c2[N+](=O)[O-])c1` was “inactive”; that for `O=C(O)c1cc(Nc2cc(Cl)c3nonc3c2[N+](=O)[O-])ccc1O` was “inactive”.
The value for `O=C(O)c1ccc(Nc2cc(Cl)c3nonc3c2[N+](=O)[O-])cc1` was “inactive”; that for `O=[N+]([O-])c1ccc(O)c(Nc2c([N+](=O)[O-])ccc3nonc23)c1` was “inactive”.
The value for `Cc1ccc(/C=N/c2sc3c(c2C#N)CCC3)s1` was “inactive”; that for `COc1cc(C2C(C#N)=C(N)N(c3cccnc3)C3=C2C(=O)CCC3)ccc1O` (stereo not given) was “inactive”; that for `CCCCCc1c2c(cc(O)c1C(=O)O)OC(=O)c1cc(C(=O)CCCC)c(OC)cc1O2` was “inactive”.
Consider `COC(=O)Cc1ccc(NC(=S)Nc2ccc(N3CCOCC3)cc2)cc1`, for which the compound was called inactive.
Take `COc1cc(/C=C2/C(=O)NN(c3cccc(C)c3)C2=O)ccc1OC(=O)c1ccco1`: the call was inactive.
The result for `CCC(C)NC(=O)c1ccc(N2CCC3(CC2)OCCO3)c([N+](=O)[O-])c1` (stereo not given) reads “inactive”.
The result for `CC(C)NC(=O)Cn1cc(S(=O)(=O)N2CCCC2)c(S(=O)(=O)N2CCCC2)c1` reads “inactive”; that for `CC(=O)Nc1ccc(C2=NNC(=NCC3CCCO3)SC2)cc1` (stereo not given), “inactive”.
Regarding `O=C(O)CN1C(=O)/C(=C\c2cc(Br)ccc2OCc2ccc([N+](=O)[O-])cc2)SC1=S`, the compound was classed as inactive.

These data come from PubChem BioAssay AID588742 (Southern Research Specialized Biocontainment Screening …, 2011).
